Assay outcomes (PubChem BioAssay)
The full list was thinned out, with hits kept by preference.
nsP2pro primary – CHIKV nsP2 protease inhibition, primary qHTS. Q8JUX6. FRET peptide cleavage, nsP2pro, fluorescence 1 h. Potency, µM (top dose mostly 24.9 µM), without a hit: at the top dose activity change, negative = inhibition, hits mostly inhibitors. 31,000 tested, 1.1% active; note: nearly all actives have a fitted effect of over 60% in size
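Purified recombinant nsP2pro (150 nM final) in 10 mM Tris-HCl pH 8.0 with 0.01% Tween 20 was preincubated 15 min at room temperature with compound (7 concentrations, up to 25 uM). FRET peptide 2 substrate (2.5 uM final) was then added; fluorescence was read after 1 h.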
CHIKV nsP2 cell – secondary cell-based test for CHIKV nsP2 protease inhibitors; shares compounds with nsP2pro primary; cell-based CHIKV nsP2 protease reporter assay; Potency, µM (top dose mostly 51.1 µM), for inactives: at the top dose activity change, negative = inhibition, actives largely listed as inhibitors; 450 tested, 10% active; note: nearly all actives have a fitted effect of over 70% in size
CHIKV NSP2 FL – full-length CHIKV NSP2 protease inhibition, selectivity | shares compounds with nsP2pro primary | Full-length CHIKV NSP2 protease enzymatic counterscreen | Potency, µM (titrated, usually from 50.7 µM), for inactives: at the top dose activity change, negative = inhibition, actives largely listed as inhibitors | 410 tested, 39% active; note: nearly all actives have a fitted effect of over 65% in size
Furin counterscr – inhibits human furin in a CHIKV nsP2 protease selectivity counterscreen. shares compounds with nsP2pro primary. Recombinant human furin enzymatic counterscreen, fluorogenic substrate. Potency, µM (doses to about 50.6 µM), without a hit: at the highest dose activity change, negative = inhibition, actives largely listed as inhibitors. 410 tested, 6% active. AID 1964102
Target sequence (P09958 whole entry, looked up): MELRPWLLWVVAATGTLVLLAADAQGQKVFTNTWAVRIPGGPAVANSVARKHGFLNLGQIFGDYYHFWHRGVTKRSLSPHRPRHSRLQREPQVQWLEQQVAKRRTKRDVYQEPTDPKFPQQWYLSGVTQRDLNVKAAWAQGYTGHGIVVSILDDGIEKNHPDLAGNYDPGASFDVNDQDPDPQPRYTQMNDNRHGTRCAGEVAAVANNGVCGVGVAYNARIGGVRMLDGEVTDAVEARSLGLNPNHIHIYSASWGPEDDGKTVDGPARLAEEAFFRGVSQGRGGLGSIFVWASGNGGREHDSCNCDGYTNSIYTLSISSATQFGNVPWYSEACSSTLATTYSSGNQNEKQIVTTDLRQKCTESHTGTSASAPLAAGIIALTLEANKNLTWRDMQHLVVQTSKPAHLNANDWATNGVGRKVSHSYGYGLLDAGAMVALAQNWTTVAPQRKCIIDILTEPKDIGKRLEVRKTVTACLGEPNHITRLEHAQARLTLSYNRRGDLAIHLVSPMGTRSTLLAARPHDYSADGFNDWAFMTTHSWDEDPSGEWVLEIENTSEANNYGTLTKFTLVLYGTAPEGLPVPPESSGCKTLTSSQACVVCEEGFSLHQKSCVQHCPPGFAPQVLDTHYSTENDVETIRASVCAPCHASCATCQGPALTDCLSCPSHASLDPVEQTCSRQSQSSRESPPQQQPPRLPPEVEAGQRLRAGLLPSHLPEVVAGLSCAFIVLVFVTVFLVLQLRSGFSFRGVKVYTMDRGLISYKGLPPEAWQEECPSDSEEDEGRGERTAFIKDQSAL
nsP2 NS23 pep – blocks CHIKV nsP2 protease cleavage of endogenous NS2/3 peptide. Potency, µM (titrated, usually from 51 µM), inactives show at the highest dose activity change, negative = inhibition, hits mostly inhibitors. 410 tested, 34% active. AID 1964103. shares compounds with nsP2pro primary. Purified CHIKV nsP2 protease, endogenous NS2/3 peptide cleavage; note: nearly all actives have a fitted effect of over 55% in size
Papain counter – papain protease inhibition, counterscreen for nsP2pro inhibitors. shares compounds with nsP2pro primary. 410 tested, 5% active. Potency, µM (top dose mostly 51 µM), without a hit: top-dose activity change, negative = inhibition, usual class: inhibitors. purified papain protease activity, enzymatic inhibition. AID 1964104
nsP2pro conf qHTS – confirmation of CHIKV nsP2 protease inhibitors; CHIKV nsP2 protease enzymatic activity, qHTS; 410 tested, 43% active; AID 1964105; shares compounds with nsP2pro primary; Potency, µM (titrated, usually from 25.5 µM), without a hit: top-dose activity change, negative = inhibition, usual class: inhibitors; note: nearly all actives have a fitted effect of over 75% in size
HCV NS3 4A cs – selectivity counter-screen for CHIKV nsP2 protease inhibitors: HCV NS3/4A; AID 1964106; shares compounds with nsP2pro primary; HCV NS3/4A protease biochemical counterscreen; Potency, µM (highest dose often 50.9 µM), actives largely listed as inhibitors; 410 tested, 20% active; note: nearly all actives have a fitted effect of over 55% in size
* marks the source's active call; other numbers are inactive results; i = inactive; ? = inconclusive; ! = repeats disagree; [ ] = remark or other dose. Calls come from the whole dose curve. % is set by controls: 0 for no effect and ±100 for the full control effect; potency is the fitted concentration of half-maximal effect.

SMILES	nsP2pro primary	others
C[C@H]1O[C@]2(CS1)CN1CCC2CC1	7%
Cc1cccc(N2CCN(C(=O)c3ccc(NC(=O)c4nsc5ccccc45)cc3)CC2C)c1 (stereo not drawn)	3%
Cc1cc(C)nc(NC(=S)N2CCN(c3nc(C)cnc3C)CC2)c1	1%
O=C(NCc1ccc(Cl)cc1)c1c[nH]c2ncccc12	i
Nc1ccccc1OC1=NS(=O)(=O)c2ccccc21	10µM*	CHIKV nsP2 cell=7%;CHIKV NSP2 FL=?;Furin counterscr=-5%;nsP2 NS23 pep=-11%;Papain counter=-5%;nsP2pro conf qHTS=-6%;HCV NS3 4A cs=i
NC[C@@H]1O[C@@H](O[C@@H]2[C@@H](O[C@@H]3O[C@H](CO)[C@@H](O)[C@H]3O)[C@H](O)[C@@H](N)C[C@H]2N)[C@@H](N)[C@H](O)[C@H]1O	-5%[5.1 µM]
COc1ccccc1OC1CCN(Cc2ccccc2C#N)CC1	i
Fc1cccc(CNc2nc(-c3ccccc3C(F)(F)F)nc3ccccc23)c1	i
CC1NC(=O)CNC(=O)C(C(C)C)NC(=O)C2CCCN2C(=O)C(C(C)C)NC(=O)C(Cc2c[nH]c3ccccc23)NC1=O (stereo not drawn)	-4%[10 µM]
O=C(Nc1nc(-c2ccccc2)cs1)c1ccncc1NS(=O)(=O)c1ccc(F)cc1	i
Cc1cccc2c3c(ccc12)C1=C(C(=O)C3=O)[C@@H](C)CO1	?	CHIKV nsP2 cell=-15%;CHIKV NSP2 FL=10µM*;Furin counterscr=-16%;nsP2 NS23 pep=?;Papain counter=?;nsP2pro conf qHTS=10µM*;HCV NS3 4A cs=i
O=C(c1ccc(-c2ccco2)cc1)N1CCOC(c2ccccc2)C1 (stereo not drawn)	7.9µM*	CHIKV nsP2 cell=?;CHIKV NSP2 FL=10µM*;Furin counterscr=-3%;nsP2 NS23 pep=?;Papain counter=-13%;nsP2pro conf qHTS=9µM*;HCV NS3 4A cs=i
Cc1nc2cnccn2c1C(=O)N1CCC(C#N)CC1	-2%[39.2 µM]
O=C(Nc1nc2ccccc2s1)c1ccc2c(c1)OCCN(CCC(F)(F)F)C2	i
C[C@@]12C[C@@H](c3ccoc3)OC(=O)C1CC[C@]1(C)[C@H]2[C@H]2C=C[C@]1(O)C(=O)O2 (stereo partly drawn)	5.4µM*	CHIKV nsP2 cell=-9%[33.5 µM];CHIKV NSP2 FL=9%[33.5 µM];Furin counterscr=12%[33.5 µM];nsP2 NS23 pep=3%[33.5 µM];Papain counter=-13%[33.5 µM];nsP2pro conf qHTS=-9%[16.7 µM];HCV NS3 4A cs=i
CCNC(=NCCCC[C@H](NC(=O)[C@H](CC(C)C)NC(=O)[C@@H](CCCCN=C(NCC)NCC)NC(=O)[C@@H](Cc1ccc(O)cc1)NC(=O)[C@@H](CO)NC(=O)[C@H](Cc1cccnc1)NC(=O)[C@H](Cc1ccc(Cl)cc1)NC(=O)C(Cc1ccc2ccccc2c1)NC(C)=O)C(=O)N1CCCC1C(=O)N[C@H](C)C(N)=O)NCC (stereo partly drawn)	99%
Cc1ccc2c(c1)/C(=C\c1cc(Cl)c(O)c(Cl)c1)C(=O)N2	i
CC(O)c1ccc(-c2ccc3ncnc(NCc4nccs4)c3c2)o1 (stereo not drawn)	10µM*	CHIKV nsP2 cell=?;CHIKV NSP2 FL=12µM*;Furin counterscr=-20%;nsP2 NS23 pep=23µM*;Papain counter=41%;nsP2pro conf qHTS=-53%;HCV NS3 4A cs=12µM*
O=C(C1CCOCC1)N1CCC(c2nc(C3CCOCC3)no2)CC1	i
O=C(Nc1ccc(Cl)cc1)c1ccc2c(c1)N(Cc1ccccc1)CCS2	-5%
O=C(NC1CCCCC1)[C@@H]1Cc2nc[nH]c2CN1Cc1ccc(Cl)cc1	i
CC(=O)c1ccc(N2CCN(c3ccc(NC(=O)c4cccs4)cc3C(=O)O)CC2)cc1	-28%
CN(Cc1ccc(-c2ccccc2)cc1)C(=O)C1CC1	-15%[39.2 µM]
Cc1ccc(C)c(N2CCN(C(c3ccc(F)cc3)c3nnc(-c4ccccc4)o3)CC2)c1 (stereo not drawn)	?	CHIKV nsP2 cell=-3%;CHIKV NSP2 FL=21µM*;Furin counterscr=-6%;nsP2 NS23 pep=?;Papain counter=-10%;nsP2pro conf qHTS=?;HCV NS3 4A cs=12µM*
Cc1cccc(CS(=O)(=O)c2ncc(Cl)c(C(=O)NCc3ccccc3)n2)c1	3.5µM*	CHIKV nsP2 cell=2.6µM*;CHIKV NSP2 FL=9.2µM*;Furin counterscr=-6%;nsP2 NS23 pep=6.5µM*;Papain counter=-7%;nsP2pro conf qHTS=4.5µM*;HCV NS3 4A cs=?
SMILES	nsP2pro primary	others
Cc1noc(C)c1-c1cnc(Nc2ccc(CN3CCN(C)CC3)cc2)c2c1CCO2	-9%[39.2 µM]
O=C(NCc1cccc(Cl)c1)c1cnc2c(c1)N(C(=O)Cc1ccc(O)cc1)CCC2	-10%[39.2 µM]
O=C(Nc1ccc(Cl)cc1)c1ccccc1NCc1ccncc1	75%
O=C1C(N2CCN(S(=O)(=O)c3cc(F)ccc3F)CC2)CCN1Cc1cccnc1 (stereo not drawn)	i
CCCCS(=O)(=O)c1oc(-c2cccs2)nc1S(=O)(=O)c1ccc(F)cc1	?	CHIKV nsP2 cell=3.7µM*;CHIKV NSP2 FL=5.8µM*;Furin counterscr=3%;nsP2 NS23 pep=8.2µM*;Papain counter=-9%;nsP2pro conf qHTS=5µM*;HCV NS3 4A cs=i
COCCN1CCC(CN(Cc2ccncc2)C(=O)C2CC23CCCC3)CC1 (stereo not drawn)	i
C#C[C@]1(O)CC[C@H]2[C@@H]3CCC4=CC(=O)CCC4[C@H]3CC[C@@]21CC (stereo partly drawn)	-2%
CCc1nc2c(c(-c3ccc(O)cc3)n1)CCN(Cc1ccc(F)cc1)CC2	4%
CC1CC2OC3(OC2C(C)(C)O)C1C1(C)CCC24CC25CCC(O[C@@H]2OC[C@@H](O)[C@H](O)[C@H]2O)C(C)(C)C5CC=C4C1(C)C3O (stereo partly drawn)	-8%[10 µM]
C[C@]12C=CC(=O)C=C1CC[C@@H]1[C@@H]2[C@@H](O)C[C@@]2(C)[C@H]1CC[C@]2(O)C(=O)COP(=O)(O)O	7%[5.1 µM]
COc1ccc(NC(=O)c2cnn3c(C)cc(C)nc23)cc1	0%
CCOc1ccc(C(=O)Nc2ccc(-c3nc4ccccc4[nH]3)cc2)cc1	-10%
Cc1cc(CS(=O)(=O)c2ccccc2)cc(OCc2ccc(CN3CCC[C@@H]3CO)cc2)c1	60%
CCOCC(=O)N1C[C@@H](CO)[C@H](c2ccccn2)C1	-1%
C=CCc1cc(OC)c(OC(C)C(O)c2ccc(O)c(OC)c2)c(OC)c1 (stereo not drawn)	-1%
